This is an account of results in PubChem BioAssay (NCI).

Values joined by “and” are separate entries in the source; they are usually repeats but may differ in a detail not shown here. Equal values may be shown once. The panel holds about 79,000 compounds, 15% with a hit somewhere; the sample as a whole holds those more often. A number with no mark means an inactive call. Active and inactive are the calls of the source. No stated cut-off is given here; in the data, active means growth inhibition above about 70%; inactive means the rest. *1 amine or outer side, *2 acyl side, *3 side chain or, on linkers, in order; H or OH if unused. Where a SMILES comes first, the peptide text is derived from it. [ ]: non-standard residue; d: D form. X2 = CC[C@H](C)[C@H](OC(=O)[C@@H](C)[C@@H](CC)N[*:1])C(=O)[*:2]; X3 = C[C@H](N[*:1])C(=O)C(C)(C)C(=O)[*:2]; NMeY = CN[C@@H](Cc1ccc(O)cc1)C(=O)O; NMeL = CN[C@@H](CC(C)C)C(=O)O; NMeV = CN[C@H](C(=O)O)C(C)C

Assay [1] can be described thus: NCI Yeast Anticancer Drug Screen. Data for the rad50 strain (AID 155).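 Further: 0% = growth of vehicle-only cultures of the same strain.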 The following applies: S. cerevisiae rad50 strain growth inhibition, active compounds read high. Summed up: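 A DNA repair-deficient yeast mutant serves as the test organism; compound-induced growth inhibition is calculated against vehicle-treated cells.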
Assay [2] in a line: NCI Yeast Anticancer Drug Screen. Data for the mec2-1 strain (AID 157). To be noted: S. cerevisiae mec2-1 strain, active compounds read high. The gist of the method:
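Vehicle-treated cultures served as reference for growth inhibition of compound-exposed mec2-1 yeast.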

The nature of assay [3]: NCI Yeast Anticancer Drug Screen. Data for the sgs1 mgt1 strain (AID 161).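 Further: 0% = growth of cultures given vehicle only.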 The following applies: S. cerevisiae sgs1 mgt1 strain, active compounds read high. The gist of the method:
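Test agents were incubated with a DNA-repair-mutant yeast strain. Growth was then read and compared against vehicle-treated controls.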

Assay [4] in a line: NCI Yeast Anticancer Drug Screen. Data for the cln2 rad14 strain (AID 165).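 Further: 0% = growth equal to vehicle treated cultures.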 The following applies: S. cerevisiae cln2 rad14 strain, active compounds read high. The gist of the method:
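Each compound was tested on cln2 rad14 yeast. Inhibition of growth was calculated against vehicle-exposed controls.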

Assay [5] in a line: NCI Yeast Anticancer Drug Screen. Data for the bub3 strain (AID 167). To be noted: S. cerevisiae bub3 mutant strain, active compounds read high. The gist of the method: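 Inhibition values come from growth of compound-treated mutant yeast normalised to vehicle-treated controls.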
Assay [6] in a line: NCI Yeast Anticancer Drug Screen. Data for the mlh1 rad18 strain (AID 175). The following applies: S. cerevisiae mlh1 rad18 strain growth inhibition, active compounds read high. The gist of the method:
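Vehicle-treated cultures served as the reference for growth inhibition in a yeast strain carrying DNA damage repair alterations exposed to each compound.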

Where [7] appears, read: at 5.0 µM (retest, dose inferred, filed as 0.5).
Setting [8] is: at 50.0 µM (retest, dose inferred, filed as 5.0).

On to `ClCCN(CCCl)c1ccc(C2N(Cc3ccc(Cl)cc3)CCCN2Cc2ccc(Cl)cc2)cc1`, for which the growth inhibition in assay [1] (setting [7]) is 11%; in assay [1] (setting [8]), 56%; in assay [1] (at 50.0 µM), 98.5% (active); in assay [2] (setting [7]), 10%; in assay [2] (setting [8]), 39%; in assay [2] (at 50.0 µM) it was 98.5% (active). Moreover, the growth inhibition is 16% in assay [3] (setting [7]); 68% in assay [3] (setting [8]); 98.8% (active) in assay [3] (at 50.0 µM); 4% in assay [4] (setting [7]); 24% in assay [4] (setting [8]); 94.9% (active) in assay [4] (at 50.0 µM). Besides, the growth inhibition in assay [5] (setting [7]) is 7%; in assay [5] (setting [8]) it was 35%; in assay [5] (at 50.0 µM), 98.8% (active); in assay [6] (setting [7]), 33%; in assay [6] (setting [8]), 94% (active); in assay [6] (at 50.0 µM) it was 98.4% (active).

With `CC[C@H](C)[C@@H]1OC(=O)[C@@H](C)[C@@H](CC)NC(=O)[C@H](C)NC(=O)C(C)(C)C(=O)[C@H](C)NC(=O)[C@H](Cc2ccc(OC)cc2)N(C)C(=O)[C@H](C(C)C)N(C)C(=O)CNC(=O)[C@H](CC(C)C)N(C)C(=O)CNC1=O` (cyclo(A[X2]G[NMeL]G[NMeV][NMeY](Me)[X3])), the growth inhibition is 99% (active) in assay [1] (setting [7]); 99% (active) in assay [1] (setting [8]); 92% (active) in assay [1] (at 50.0 µM); 99% (active) in assay [2] (setting [7]); 99% (active) in assay [2] (setting [8]); 94% (active) in assay [2] (at 50.0 µM). Moreover, the growth inhibition in assay [3] (setting [7]) is 99% (active); in assay [3] (setting [8]), 99% (active); in assay [3] (at 50.0 µM), 93% (active); in assay [4] (setting [7]), 98% (active); in assay [4] (setting [8]), 98% (active); in assay [4] (at 50.0 µM), 91% (active). Also, the growth inhibition in assay [5] (setting [7]) was 99% (active); in assay [5] (setting [8]), 98% (active); in assay [5] (at 50.0 µM) it was 92.7% (active); in assay [6] (setting [7]), 96% (active); in assay [6] (setting [8]), 97% (active); in assay [6] (at 50.0 µM) it was 90.2% (active).

With `O=C(N/N=C/c1cc(Cl)cc(Cl)c1[O-])c1ccccc1O.O=C(N/N=C/c1cc(Cl)cc(Cl)c1[O-])c1ccccc1O.[Zn+2]`, the growth inhibition was 93% (active) in assay [1] (setting [7]); 63% in assay [1] (setting [8]); 94.5% (active) in assay [1] (at 50.0 µM); 97% (active) in assay [2] (setting [7]); 64% in assay [2] (setting [8]); 91.8% (active) in assay [2] (at 50.0 µM). In addition, the growth inhibition in assay [3] (setting [7]) is 96% (active); in assay [3] (setting [8]) it was 72% (active); in assay [3] (at 50.0 µM), 93% (active); in assay [4] (setting [7]), 92% (active); in assay [4] (setting [8]), 50%; in assay [4] (at 50.0 µM), 91.8% (active). Besides, the growth inhibition in assay [5] (setting [7]) is 95% (active); in assay [5] (setting [8]) it was 62%; in assay [5] (at 50.0 µM), 92.7% (active); in assay [6] (setting [7]) it was 95% (active); in assay [6] (setting [8]), 64%; in assay [6] (at 50.0 µM) it was 95.1% (active).

In the case of `CN(C)c1ccc(/C=C/c2cc[n+]3ccsc3n2)cc1`, the growth inhibition in assay [1] (setting [7]) was -3%; in assay [1] (setting [8]) it was 69%; in assay [1] (at 50.0 µM), 90.8% (active); in assay [2] (setting [7]), 24%; in assay [2] (setting [8]) it was 94% (active); in assay [2] (at 50.0 µM), 88% (active). For the same compound, the growth inhibition is -10% in assay [3] (setting [7]); 93% (active) in assay [3] (setting [8]); 92.2% (active) in assay [3] (at 50.0 µM); -5% in assay [4] (setting [7]); 63% in assay [4] (setting [8]); 72% (active) in assay [4] (at 50.0 µM). Besides, the growth inhibition in assay [5] (setting [7]) was 8%; in assay [5] (setting [8]), 90% (active); in assay [5] (at 50.0 µM), 96.2% (active); in assay [6] (setting [7]), 2%; in assay [6] (setting [8]), 85% (active); in assay [6] (at 50.0 µM), 97.2% (active).

With `COc1ccc2c3c1OC1C(=O)C4CC5(c6c(O)ccc(O)c64)C(C2)N(C)CCC315` (configuration not stated), the growth inhibition in assay [1] (setting [7]) is -6%; in assay [1] (setting [8]) it was 99% (active); in assay [1] (at 50.0 µM) it was 98.5% (active); in assay [2] (setting [7]) it was -2%; in assay [2] (setting [8]), 92% (active); in assay [2] (at 50.0 µM), 99% (active). Also, the growth inhibition in assay [3] (setting [7]) was -6%; in assay [3] (setting [8]), 99% (active); in assay [3] (at 50.0 µM) it was 99.1% (active); in assay [4] (setting [7]) it was -14%; in assay [4] (setting [8]), 98% (active); in assay [4] (at 50.0 µM) it was 98.1% (active). In addition, the growth inhibition in assay [5] (setting [7]) was -3%; in assay [5] (setting [8]), 99% (active); in assay [5] (at 50.0 µM), 98.5% (active); in assay [6] (setting [7]) it was 13%; in assay [6] (setting [8]), 99% (active); in assay [6] (at 50.0 µM) it was 99% (active).

In the case of `O=C1C=C(Cl)C(=O)C=C1Cl`, the growth inhibition is 17% in assay [1] (setting [7]); 99% (active) in assay [1] (setting [8]); 99.2% (active) in assay [1] (at 50.0 µM); 13% in assay [2] (setting [7]); 100% (active) in assay [2] (setting [8]); 99.5% (active) in assay [2] (at 50.0 µM). Moreover, the growth inhibition is 10% in assay [3] (setting [7]); 99% (active) in assay [3] (setting [8]); 99.5% (active) in assay [3] (at 50.0 µM); 5% in assay [4] (setting [7]); 91% (active) in assay [4] (setting [8]); 86.7% (active) in assay [4] (at 50.0 µM). The growth inhibition is 5% in assay [5] (setting [7]); 99% (active) in assay [5] (setting [8]); 99.3% (active) in assay [5] (at 50.0 µM); 11% in assay [6] (setting [7]); 99% (active) in assay [6] (setting [8]); 99.3% (active) in assay [6] (at 50.0 µM).

With `CC[n+]1c(-c2ccccc2)c2cc(N)ccc2c2ccc(N)cc21`, the growth inhibition in assay [1] (setting [7]) is 39% and 29%; in assay [1] (setting [8]), 91% (active) and 92% (active); in assay [1] (at 50.0 µM) it was 81.6% (active) and 83.3% (active); in assay [2] (setting [7]) it was 7% and -18%; in assay [2] (setting [8]) it was 45% and 13%; in assay [2] (at 50.0 µM) it was 3.7% and 3.85%. The growth inhibition in assay [3] (setting [7]) is -4% and -13%; in assay [3] (setting [8]), 16% and 27%; in assay [3] (at 50.0 µM), 23.3% and 32.1%; in assay [4] (setting [7]), 2% and -6%; in assay [4] (setting [8]), 27% and 40%; in assay [4] (at 50.0 µM) it was 11.8% and 34.9%. Further, the growth inhibition in assay [5] (setting [7]) was -7% and -2%; in assay [5] (setting [8]), 27% and 24%; in assay [5] (at 50.0 µM), 52.9% and 5.2%; in assay [6] (setting [7]), -17% and -4%; in assay [6] (setting [8]), 25% and 20%; in assay [6] (at 50.0 µM), 20.2% and 34.6%.

As for `Cc1cc(N(CCCl)CCCl)ccc1CN1CCCN(Cc2ccc(N(CCCl)CCCl)cc2C)C1c1cccc(F)c1`, the growth inhibition was 6% in assay [1] (setting [7]); 97% (active) in assay [1] (setting [8]); 40.8% in assay [1] (at 50.0 µM); -27% in assay [2] (setting [7]); 99% (active) in assay [2] (setting [8]); 18% in assay [2] (at 50.0 µM). Further, the growth inhibition in assay [3] (setting [7]) is 1%; in assay [3] (setting [8]), 98% (active); in assay [3] (at 50.0 µM) it was 80.5% (active); in assay [4] (setting [7]), 2%; in assay [4] (setting [8]), 97% (active); in assay [4] (at 50.0 µM), -0.15%. The growth inhibition was 3% in assay [5] (setting [7]); 98% (active) in assay [5] (setting [8]); 2.15% in assay [5] (at 50.0 µM); 8% in assay [6] (setting [7]); 95% (active) in assay [6] (setting [8]); 76.5% (active) in assay [6] (at 50.0 µM).

For `CC12CCC(O)CC1CCC1C2CCC2(C)C1CC1CC(=O)OC12` (configuration not stated), the growth inhibition was 82% (active) in assay [1] (setting [7]); 98% (active) in assay [1] (setting [8]); 98.5% (active) in assay [1] (at 50.0 µM); 58% in assay [2] (setting [7]); 98% (active) in assay [2] (setting [8]); 85.3% (active) in assay [2] (at 50.0 µM). Moreover, the growth inhibition in assay [3] (setting [7]) is 83% (active); in assay [3] (setting [8]), 98% (active); in assay [3] (at 50.0 µM), 99% (active); in assay [4] (setting [7]), 57%; in assay [4] (setting [8]), 99% (active); in assay [4] (at 50.0 µM), 98.8% (active). Further, the growth inhibition in assay [5] (setting [7]) is 72% (active); in assay [5] (setting [8]), 98% (active); in assay [5] (at 50.0 µM), 98.9% (active); in assay [6] (setting [7]), 85% (active); in assay [6] (setting [8]), 98% (active); in assay [6] (at 50.0 µM), 97.2% (active).
